aSyn 5UTR act: Activators via SNCA 5'UTR binding, MLPCN | hit rate 7.1% among 300,000 | alpha-synuclein 5'UTR reporter, activators screen | AID 1814 | activity score, % (tested at 7.5 µM), hits read low; in the data active means activity score below about -60%
Of the large screens only hits and unclear results are named; the others gave an inactive call. Not all results are given here.

O=C(CCCN1C(=O)/C(=C/c2ccc3c(c2)OCO3)SC1=S)Nc1ccc(C(=O)O)cc1	none
CCCc1ccc(-c2ccc(F)c(N)c2)nc1	none
Cc1nc2ccc(NC(=S)NC3CCCCC3)cc2nc1C	aSyn 5UTR act -173
Cc1ccc(O)c(CNc2ccccn2)c1	aSyn 5UTR act -67.2
CC(=O)Nc1cc(C(=O)OCC(=O)c2ccc(C)cc2)ccc1C	aSyn 5UTR act -151
COc1ccccc1-c1cc(C(=O)NCCc2ccccc2)no1	aSyn 5UTR act -114.3
O=C(Nc1ccc([N+](=O)[O-])cc1)c1ccccc1	aSyn 5UTR act -121.6
COC(=O)Nc1nc(C)c(C(=O)c2ccccc2)s1	aSyn 5UTR act -105.0
O=C(Nc1ccc(C(F)(F)F)cn1)Nc1cccs1	aSyn 5UTR act -76
c1ccc(-n2cnc3cc(NCc4ccco4)ccc32)cc1	aSyn 5UTR act -161.1
CC(C)(C)C1CCc2sc(-c3nnc(CCl)o3)cc2C1 (stereo not drawn)	aSyn 5UTR act -64
CC(=O)c1cccc(Nc2nc(-c3cccnc3)cs2)c1	aSyn 5UTR act -229.8
CCc1ccc(Nc2cc(=O)n(C3CCCCC3)c(=O)[nH]2)cc1	aSyn 5UTR act -79
COc1ccc(NC(=O)/C=C/c2ccc3c(c2)OCO3)cc1	aSyn 5UTR act -91
Cc1ccc(Nc2ncnc(-n3cccc3)n2)cc1Cl	aSyn 5UTR act -125
COc1cc(CNC(=O)c2cccc(COc3ccc(Cl)cc3)c2)cc(OC)c1	aSyn 5UTR act -77
Cc1c(C(=O)N2c3ccccc3CC2C)oc2ccccc12 (stereo not drawn)	aSyn 5UTR act -76.3
CCCOc1ccc(/C=C/C(=O)Nc2ccc([N+](=O)[O-])cc2)cc1	none
CC(/C=C/c1ccccc1)=N\NC(N)=S	aSyn 5UTR act -100
Cc1ccn2cc(C34CC5CC(CC(C5)C3)C4)nc2c1	aSyn 5UTR act -83.2
Cc1cc(Nc2ccc(Cl)cc2)nc(N)n1	aSyn 5UTR act -111
Cc1nn(-c2ccccc2)c(Cl)c1/C=N/NC(=O)OC(C)(C)C	aSyn 5UTR act -131.1
Cc1cc(NC(=O)CSc2nc3c(C)cccc3cc2C#N)no1	aSyn 5UTR act -209
CCSc1nnc(NC(=O)c2ccc(C)o2)s1	aSyn 5UTR act -72
COc1ccc(/C=C2\SC(=O)N(CCNC(=O)C3CCN(S(=O)(=O)c4cccs4)CC3)C2=O)cc1	aSyn 5UTR act -113
COc1cccc(/C=C/C(=O)c2c(O)cc(C)oc2=O)c1O	aSyn 5UTR act -111
O=C(c1cc2cc(Br)ccc2o1)N1CCCC1	aSyn 5UTR act -64
O=C(N1CCOCC1)N1CCN(c2nc(-c3ccccc3)cs2)CC1	aSyn 5UTR act -77
CC(C)(C)c1ccc(NC(=O)c2ccccc2)c([N+](=O)[O-])c1	aSyn 5UTR act -100
Cc1ccc(C(=O)Nc2ccc3c(c2)OCO3)cc1NC(=O)c1ccco1	aSyn 5UTR act -71
CC(/C=N/NC(=O)CSc1ccccn1)=C\c1ccc(C(C)C)cc1	aSyn 5UTR act -253.6
C/C(=N/NC(=O)c1ccc(Br)o1)c1cccs1	aSyn 5UTR act -72.9
Cc1ccc(NC(=O)c2cnccn2)cc1	aSyn 5UTR act -82
Cc1ccc(-c2cc(C(=O)NCC3CCCO3)no2)cc1 (stereo not drawn)	aSyn 5UTR act -76.1
Cc1ccc(C(=O)Cc2cc3ccccc3oc2=O)c(C)c1	aSyn 5UTR act -130
COc1ccc(Cl)cc1NC(=O)CN(C)CC(=O)Nc1ccccc1N1CCOCC1	none
CC(C)(C)c1ccc(OCc2ccc(C(=O)N3CCOCC3)o2)cc1	aSyn 5UTR act -119
O=C(Nc1nc(-c2ccc3c(c2)OCCO3)cs1)c1ccco1	aSyn 5UTR act -77
O=C(Nc1ccc(Cl)cc1F)c1ccccc1Br	aSyn 5UTR act -207
O=[N+]([O-])c1ccc(Cl)c(/C=N/NC(=S)Nc2ccccc2)c1	aSyn 5UTR act -79
O=C(N/N=C\c1ccc(F)cc1)c1ccc(F)cc1	aSyn 5UTR act -132
COC(=O)c1ccc(N=NN2CCCCC2)cc1	aSyn 5UTR act -101.7
COc1cc(/C=N/Nc2nncc3ccccc23)cc(OC)c1OC	aSyn 5UTR act -108
[O-][n+]1onc2c1CCc1c-2nn(-c2ccccc2Cl)[n+]1[O-]	aSyn 5UTR act -154.9
COc1ccc(C(=O)NNC(=O)c2ccccn2)cc1	none
C/C(=N/OC(=O)C1CC1)c1cc(-c2ccc(Cl)cc2)no1	aSyn 5UTR act -133
CCOc1ccc(-c2ccc(SCC(=O)NC3CCCCC3)nn2)cc1	aSyn 5UTR act -68.9
O=C(Nc1cc(Cl)ccc1-n1cncn1)c1ccc([N+](=O)[O-])o1	aSyn 5UTR act -70
COc1ccc2cc(C#N)c(SCC(=O)Nc3nonc3C)nc2c1	aSyn 5UTR act -79
OCCN1CCN(CC(O)COc2ccc(-c3ccccc3)cc2)CC1 (stereo not drawn)	aSyn 5UTR act -126
COc1ccc(-n2cnc3cc(N)ccc32)cc1	aSyn 5UTR act -75.1
CC(=O)Nc1sc(N/N=C\c2cccc(Cl)c2)nc1-c1cccs1	aSyn 5UTR act -82
CC(C)OC(=O)c1ccc(N2CCN(c3ccccc3F)CC2)nc1	aSyn 5UTR act -68
CN=C(c1ccc(C)cc1)n1c(=S)nc(-c2ccc(C)cc2)n(C)c1=S	aSyn 5UTR act -149
Cc1nc2ccc(C(=O)Nc3cccc([N+](=O)[O-])c3)cc2s1	aSyn 5UTR act -126.8
Cc1cccc(OCC(=O)NC(C)C(=O)N/N=C/c2c(OCc3ccccc3)ccc3ccccc23)c1 (stereo not drawn)	aSyn 5UTR act -138.4
O=C(CNC(=S)NC(=O)c1ccccc1)c1ccccc1	aSyn 5UTR act -83
CCCc1ccc(OCc2nc(-c3ccc(NC(=O)c4cccs4)cc3)no2)cc1	aSyn 5UTR act -169
Fc1ccc(-c2nnn(Cc3ccc(F)cc3Cl)n2)cc1	aSyn 5UTR act -71
Cc1cccc(-n2nc3c(c2NC(=O)C2CC2)CS(=O)(=O)C3)c1C	aSyn 5UTR act -85
CCC(=O)Nc1nc(-c2ccc3c(c2)OCCO3)cs1	aSyn 5UTR act -136
O=C(Nc1ccc2ccccc2n1)Nc1cccs1	aSyn 5UTR act -62
O=C(NCc1ccccc1)C(=O)NCC1COc2ccccc2O1 (stereo not drawn)	aSyn 5UTR act -145
COc1cc(-c2cc(=O)c3c(O)c(OC)c(OC)c(O)c3o2)ccc1O	none
COc1ccc(/C=C2\SC(N3CCCCC3)=NC2=O)cc1	aSyn 5UTR act -92
O=C(O)c1c(-c2ccc(Cl)cc2)cn2ccccc12	aSyn 5UTR act -166.6
Brc1ccc(N=Nc2ccc3ccccc3n2)cc1	none
Cc1ccc(/C(N)=N/OC(=O)c2ccc(F)cc2)cc1	aSyn 5UTR act -194
O=C(Cc1ccccc1)Nc1ccc(SC(F)F)cc1	aSyn 5UTR act -130.1
Cc1cc(=O)[nH]c2nnc(-c3ccc(Br)cc3)n12	aSyn 5UTR act -62
CCn1c(SCC(O)c2ccccc2)nnc1-c1ccccc1 (stereo not drawn)	aSyn 5UTR act -69.8
CCc1ccc(OCc2ccc(C(=O)OC)o2)cc1	aSyn 5UTR act -220
CC(C)NC(=O)c1cc(-c2cccs2)on1	aSyn 5UTR act -127
O=C(CCN1C(=O)/C(=C/c2ccccc2Cl)SC1=S)N1CCOCC1	aSyn 5UTR act -73.2
Cc1cccc(-n2nnc(C(=O)N3CCc4ccccc4C3)c2N)c1	aSyn 5UTR act -71.3
COc1ccc(OCCNC(=O)c2ccc(C)cc2)cc1	aSyn 5UTR act -79
Cc1nc2ccc(NC(=O)N(C(C)C)C(C)C)cc2s1	aSyn 5UTR act -90

Assay outcomes: PubChem, Broad Institute
